Assay results taken from PubChem BioAssay.
Values joined by “and” are separate entries in the source; they are usually repeats but may differ in a detail not shown here. Identical values can stand only once. Active and inactive are the calls of the source.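 Rule for the calls, unless noted: active = thallium flux through the channel raised or lowered by more than 3 SD from vehicle-only wells, actives on both sides; inactive = the rest.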

Legend:
[1] = tested on: Hepatitis C virus NS3 helicase; test: blockers of NS3h binding to DNA – biochemical, fluorescence polarization, NIH Clinical Collection, primary screen (AID 743270; call rule not given here); details: NS3 helicase binding to Cy5-dT15 DNA, stronger effect = higher value, concentration not given here
[2] = target: Single-stranded DNA-binding protein (Escherichia coli (strain K12)) (UniProt P0AGE0); test: SSB-ssDNA binding inhibitors – biochemical, fluorescence polarization, NIH Clinical Collection, counter-screen for HCV NS3 helicase inhibitor project (AID 743271; in the data active = inhibition above about 28%); details: E. coli SSB-DNA binding, stronger effect = higher value, concentration not given here
[3] = compounds distorting NS3 helicase fluorescence signal – biochemical, NIH Clinical Collection, artefact control for HCV NS3 helicase inhibitor project (AID 743272; call rule not given here;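 note: HCV NS3 helicase with a Cy5 labelled single stranded DNA probe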); details: fluorescence interference counterscreen, HCV NS3 helicase assay; stronger effect = lower value
[4] = Wnt pathway potentiators raising nuclear beta-catenin – imaging, WNT3A-conditioned medium, mouse C2C12, NPC library, primary screen (AID 1117326; in the data active = nuclear beta-catenin stimulation mostly above about 4.2%, no sharp cut-off; inactive = mostly below about 10%); details: stronger effect = higher value
[5] = stimulators of insulin release from INS-1E, primary screen, cell-based, 5 mM glucose, NPC library (AID 1117329;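 active = compound raises insulin release from rat beta cells at 5 mM glucose, no numeric limit stated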); details: rat INS-1E insulin secretion, at 10 µM, stronger effect = higher value
[6] = growth inhibition of GSK3B-pretreated HCT116 cells – cell-based, CellTiter-Glo, 0.2 to 20 µM (AID 1117336;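 active = compounds lowering colon cancer cell viability after pretreatment blocking the GSK3B kinase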); details: HCT116 viability after GSK3B inhibitor, at 20 µM, stronger effect = higher value
[7] = inhibition of endothelial tube formation, primary screen, imaging, VEGF stimulated, CD31 staining, tube area, NPC library (AID 1117340;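 active = compound that reduces growth-factor-driven endothelial tube area in a mixed cell culture, no cutoff stated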); details: VEGF-stimulated ADSC/ECFC co-culture, at 10 µM, stronger effect = higher value
[8] = GLP1 release stimulators, primary, NCI-H716, NPC library (AID 1117341;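 active = compound raises GLP1 secretion from the human gut endocrine cells, with no numeric limit stated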); details: NCI-H716 cells, at 10 µM, stronger effect = higher value
[9] = HCT116 colon cancer cell growth inhibition, primary screen, CellTiter-Glo luminescence, NPC library (AID 1117342;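 active = compounds that lower survival of HCT116 colon cancer cells in the luminescence readout, no numeric limit stated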); details: at 20 µM (top of the series)
[10] = reduced SW480 viability measured with CellTiter-Glo, NPC library, primary (AID 1117343;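 active = compounds that lower viability of the colon cancer cells in the luminescence readout, with no numeric limit stated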); details: CellTiter-Glo luminescence; at 20 µM (top of the series)
[11] = NPC library primary testing for decreased DLD-1 cell viability via CellTiter-Glo (AID 1117346;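 active = compounds that lower survival of DLD-1 colon cancer cells in the luminescence readout, no cutoff given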); details: DLD-1 viability, CellTiter-Glo luminescence; at 20 µM (top of the series)
[12] = target: 6-phosphogluconate dehydrogenase, decarboxylating (Homo sapiens) (UniProt P52209); test: inhibition of human phosphogluconate dehydrogenase – biochemical, recombinant enzyme, NADPH absorbance, primary screen (AID 1159550;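 active = at least 20% inhibition of 6-phosphogluconate dehydrogenase activity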); details: recombinant 6PGD, NADPH absorbance 341 nm; at 10 µM; stronger effect = higher value
[13] = EMT-state selective cytotoxicity in co-culture – imaging, PC-3E GFP, TEM4-18 mCherry, primary screen (AID 1345086;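 active = compounds killing one labelled cell type while sparing the other, by normalised counts and ratio limits, not self-fluorescent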;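 for all read-outs here: cells exposed to compound for 72 h before imaging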;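 for red/green cell ratio (normalised): normalised mesenchymal count divided by normalised epithelial count so high means epithelial killing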); details: PC-3E GFP / TEM4-18 mCherry co-culture, imaging cell counts, at 1 µM; for red/green cell ratio (normalised): actives lie on both sides, counts scaled to control wells, 1 = unselective
[14] = MELAS cybrid and Rieske KO viability enhancers – cell-based, MELAS cybrids, Rieske KO mouse fibroblasts, CellTiter-Glo, primary screen (AID 1508586;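 active = mean z-score across replicates of 1.96 or higher in either the MELAS or the Rieske mutant cell line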;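 note: z relative to plate mean and SD of compound and empty wells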); details: low glucose
[15] = target: NAD(+) hydrolase SARM1 (Homo sapiens) (UniProt Q6SZW1); test: blocking NAD cleavage by SARM1 SAM-TIR – cell lysate, NAD-Glo luminescence (AID 1508614;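 active = compound whose remaining NAD level is above about 45 nM, limit read from the data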;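 note: higher remaining NAD means stronger inhibition of SARM1 NADase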); details: SAM-TIR HEK293T lysate NADase, at 1 µM, stronger effect = higher value
[16] = target: Mitogen-activated protein kinase 7 (Homo sapiens) (UniProt Q13164); test: Gal4-ERK5 driven luciferase induction – cell-based, HTS, primary screen (AID 1508626;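 active = luciferase signal above three times the same-plate solvent-only control wells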;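 note: luciferase driven by Gal4-ERK5 fusion binding five Gal4 sites before minimal TATA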); details: HeLa Gal4-ERK5 transactivation, 18 h, at 5 µM, stronger effect = higher value
F380Y = test: BK channel mutant inhibitors and activators – cell-based, U2OS BacMam, thallium flux, beta subunits, selectivity assay, profiling panel (AID 1259406); details: U2OS BacMam BK variants, at 30 µM;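 note: initial slope of Thallos dye fluorescence rise after thallium is added; log ratio against the mean of 0.3% DMSO vehicle wells on the same plate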
F380Y/beta2Delta = test: as above; details: U2OS BacMam BK variants, at 30 µM
[17] = target: Calcium-activated potassium channel subunit alpha-1 (Homo sapiens) + Leucine-rich repeat-containing protein 26 (Homo sapiens) (UniProt Q12791+Q2I0M4); test: as above; details: U2OS BacMam BK variants, F380Y/Slo1WT/gamma1, at 30 µM
[18] = measured here: epithelial PC-3E GFP cell survival
[19] = measured here: mesenchymal TEM4-18 mCherry cell survival
[20] = MELAS cybrid survival, CellTiter-Glo 48 h, stronger effect = higher value
[21] = Rieske KO mouse fibroblast survival, CellTiter-Glo 72 h

Chain of Calcium-activated potassium channel subunit alpha-1 (Homo sapiens) + Leucine-rich repeat-containing protein 26 (Homo sapiens) (Q2I0M4 whole entry, looked up, one chain of several): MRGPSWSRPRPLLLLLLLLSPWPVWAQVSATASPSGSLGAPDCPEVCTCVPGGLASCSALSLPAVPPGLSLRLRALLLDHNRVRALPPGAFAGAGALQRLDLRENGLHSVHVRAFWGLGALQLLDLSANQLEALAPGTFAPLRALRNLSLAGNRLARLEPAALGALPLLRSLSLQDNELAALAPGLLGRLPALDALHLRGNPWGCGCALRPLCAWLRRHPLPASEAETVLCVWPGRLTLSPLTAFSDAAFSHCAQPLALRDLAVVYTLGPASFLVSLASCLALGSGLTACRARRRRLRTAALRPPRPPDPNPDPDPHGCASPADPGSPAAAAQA
Chain of NAD(+) hydrolase SARM1 (Homo sapiens) (Q6SZW1 whole entry, looked up, the tested form may be a part): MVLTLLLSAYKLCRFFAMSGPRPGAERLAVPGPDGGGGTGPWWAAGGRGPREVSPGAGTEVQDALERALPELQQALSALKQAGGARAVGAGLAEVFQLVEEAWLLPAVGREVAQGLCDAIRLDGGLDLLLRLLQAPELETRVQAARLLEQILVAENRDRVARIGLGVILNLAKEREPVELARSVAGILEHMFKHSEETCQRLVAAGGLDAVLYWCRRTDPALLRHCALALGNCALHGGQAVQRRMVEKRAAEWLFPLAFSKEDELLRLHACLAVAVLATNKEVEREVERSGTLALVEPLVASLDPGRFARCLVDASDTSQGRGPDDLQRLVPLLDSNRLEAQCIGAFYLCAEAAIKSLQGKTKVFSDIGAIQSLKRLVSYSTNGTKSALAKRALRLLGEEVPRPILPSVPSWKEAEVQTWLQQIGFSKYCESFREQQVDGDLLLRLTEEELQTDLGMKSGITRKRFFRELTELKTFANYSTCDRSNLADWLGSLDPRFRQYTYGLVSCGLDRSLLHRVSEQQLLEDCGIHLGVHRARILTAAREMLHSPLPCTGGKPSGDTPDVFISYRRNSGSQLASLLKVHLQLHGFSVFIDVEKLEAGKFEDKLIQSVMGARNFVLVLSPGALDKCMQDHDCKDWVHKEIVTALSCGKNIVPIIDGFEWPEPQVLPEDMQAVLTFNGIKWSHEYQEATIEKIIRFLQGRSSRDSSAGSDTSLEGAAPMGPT
Chain of 6-phosphogluconate dehydrogenase, decarboxylating (Homo sapiens) (P52209 whole entry, looked up): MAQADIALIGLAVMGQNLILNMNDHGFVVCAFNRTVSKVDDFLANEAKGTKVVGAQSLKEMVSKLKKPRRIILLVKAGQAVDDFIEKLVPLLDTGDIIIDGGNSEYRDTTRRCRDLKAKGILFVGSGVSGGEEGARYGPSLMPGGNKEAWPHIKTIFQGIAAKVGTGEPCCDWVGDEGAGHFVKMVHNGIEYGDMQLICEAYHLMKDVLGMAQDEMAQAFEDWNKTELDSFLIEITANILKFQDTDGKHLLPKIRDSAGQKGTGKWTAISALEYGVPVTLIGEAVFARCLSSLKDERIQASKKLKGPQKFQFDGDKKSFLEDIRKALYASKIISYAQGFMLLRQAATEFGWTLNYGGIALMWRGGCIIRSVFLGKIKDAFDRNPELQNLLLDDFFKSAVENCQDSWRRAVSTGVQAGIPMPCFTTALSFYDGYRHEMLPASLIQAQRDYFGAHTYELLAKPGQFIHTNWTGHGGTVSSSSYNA
Chain of Mitogen-activated protein kinase 7 (Homo sapiens) (Q13164 whole entry, looked up, the tested form may be a part): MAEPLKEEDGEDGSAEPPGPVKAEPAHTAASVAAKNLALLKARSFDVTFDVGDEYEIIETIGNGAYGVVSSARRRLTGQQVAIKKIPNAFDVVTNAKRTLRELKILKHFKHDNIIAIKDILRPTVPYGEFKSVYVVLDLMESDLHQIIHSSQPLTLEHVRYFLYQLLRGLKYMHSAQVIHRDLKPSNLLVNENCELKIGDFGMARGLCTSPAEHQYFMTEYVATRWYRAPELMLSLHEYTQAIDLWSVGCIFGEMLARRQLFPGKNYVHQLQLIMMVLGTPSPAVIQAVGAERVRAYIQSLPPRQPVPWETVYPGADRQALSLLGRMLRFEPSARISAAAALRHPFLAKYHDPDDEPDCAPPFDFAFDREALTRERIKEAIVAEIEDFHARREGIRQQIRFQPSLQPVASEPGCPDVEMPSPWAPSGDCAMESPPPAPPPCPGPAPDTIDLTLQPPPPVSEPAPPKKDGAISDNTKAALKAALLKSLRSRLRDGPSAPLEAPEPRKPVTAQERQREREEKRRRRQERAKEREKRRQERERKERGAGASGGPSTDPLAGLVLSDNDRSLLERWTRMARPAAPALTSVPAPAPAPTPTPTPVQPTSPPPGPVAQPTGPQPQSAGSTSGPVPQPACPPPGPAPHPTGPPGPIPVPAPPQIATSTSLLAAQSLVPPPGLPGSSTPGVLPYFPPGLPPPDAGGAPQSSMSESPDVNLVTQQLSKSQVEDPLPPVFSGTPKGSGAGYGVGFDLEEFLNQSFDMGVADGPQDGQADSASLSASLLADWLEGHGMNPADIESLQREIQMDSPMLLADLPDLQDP

## CSc1ccc2c(c1)N(CCC1CCCCN1C)c1ccccc1S2 (configuration not stated)
[1]
  inhibition: -5% (inactive)
[2]
  inhibition: 0.29% (inactive)
[3]
  fluorescence ratio: 0.85 (inactive)
[4]; at 10 µM
  nuclear beta-catenin stimulation: 22.9% (inactive)
[4]; stimulation, at 2 µM
  nuclear beta-catenin stimulation: 1.6%
[5]
  insulin secretion stimulation: 5.6% (inactive)
[6]
  viability decrease: 110% (active)
[7]
  tube area decrease: 103% (active)
[8]
  GLP1 secretion stimulation: 12.4% (inactive)
[9]
  inhibition of viability: 112% (active)
[10]
  viability decrease (inhibition): 133% (active)
[11]
  viability decrease (inhibition): 101% (active)
[12]
  inhibition: -1.24% (inactive)
[13]
  red/green cell ratio (normalised): 1.09 (inactive)
[13]; [18]
  normalised cell number: 0.88
[13]; [19]
  normalised cell number: 0.96
[14]; [20]
  z-score: -1.63 (inactive) and -1.09
[14]; [21]
  z-score: 0.0893 and 2.14
[15]
  remaining NAD: 10 nM (inactive)
[16]
  luciferase signal: 40 AU (inactive)
F380Y
  log fold change Tl+ flux: 0.0395 (inactive)
F380Y/beta2Delta
  log fold change Tl+ flux: 0.193 (active)
[17]
  log fold change Tl+ flux: 0.0351 (inactive)

## CN(C)CCOC(C)(c1ccccc1)c1ccccn1 (configuration not stated)
[1]
  inhibition: -0.4% (inactive)
[2]
  inhibition: -0.87% (inactive)
[3]
  fluorescence ratio: 1.06 (inactive)
[4]; at 10 µM
  nuclear beta-catenin stimulation: 1.1% (inactive)
[4]; stimulation, at 2 µM
  nuclear beta-catenin stimulation: -0.9%
[5]
  insulin secretion stimulation: 11.2% (inactive)
[6]
  viability decrease: 7.4% (inactive)
[7]
  tube area decrease: -15.5% (inactive)
[8]
  GLP1 secretion stimulation: 1% (inactive)
[9]
  inhibition of viability: 22.7% (inactive)
[10]
  viability decrease (inhibition): 28.1% (inactive)
[11]
  viability decrease (inhibition): -4.8% (inactive)
[12]
  inhibition: 1.67% (inactive)
[13]
  red/green cell ratio (normalised): 1.11 (inactive)
[13]; [18]
  normalised cell number: 1.38
[13]; [19]
  normalised cell number: 1.53
[14]; [20]
  z-score: 0.438 (inactive) and -0.212 (inactive) and 0.265 (inactive)
[14]; [21]
  z-score: -0.4 and -0.135 and 0.109
[15]
  remaining NAD: 10 nM (inactive)
[16]
  luciferase signal: 124 AU (inactive)
F380Y
  log fold change Tl+ flux: -0.0291 (inactive)
F380Y/beta2Delta
  log fold change Tl+ flux: -0.0218 (inactive)
[17]
  log fold change Tl+ flux: -0.0144 (inactive)

## Cc1ccc(Cl)c(Nc2ccccc2C(=O)O)c1Cl
[1]
  inhibition: 0.45% (inactive)
[2]
  inhibition: -0.48% (inactive)
[3]
  fluorescence ratio: 1 (inactive)
[4]; at 10 µM
  nuclear beta-catenin stimulation: 0.5% (inactive)
[4]; stimulation, at 2 µM
  nuclear beta-catenin stimulation: 1.2%
[5]
  insulin secretion stimulation: -1.1% (inactive)
[6]
  viability decrease: 8.4% (inactive)
[7]
  tube area decrease: 22.9% (inactive)
[8]
  GLP1 secretion stimulation: 5% (inactive)
[9]
  inhibition of viability: 35.8% (inactive)
[10]
  viability decrease (inhibition): 58.5% (active)
[11]
  viability decrease (inhibition): 78.5% (active)
[12]
  inhibition: 7.02% (inactive)
[13]
  red/green cell ratio (normalised): 0.98 (inactive)
[13]; [18]
  normalised cell number: 0.92
[13]; [19]
  normalised cell number: 0.9
[14]; [20]
  z-score: -0.277 (inactive) and 0.657 (inactive)
[14]; [21]
  z-score: -0.131 and 0.573
[15]
  remaining NAD: 10 nM (inactive)
[16]
  luciferase signal: 48 AU (inactive)
F380Y
  log fold change Tl+ flux: 0.212 (active)
F380Y/beta2Delta
  log fold change Tl+ flux: 0.243 (active)
[17]
  log fold change Tl+ flux: 0.122 (active)

## Nc1nc(N)c2nc(-c3ccccc3)c(N)nc2n1
[1]
  inhibition: 7.73% (inactive)
[2]
  inhibition: 7.91% (inactive)
[3]
  fluorescence ratio: 0.9 (inactive)
[4]; at 10 µM
  nuclear beta-catenin stimulation: 17.3% (inactive)
[4]; stimulation, at 2 µM
  nuclear beta-catenin stimulation: 4.7%
[5]
  insulin secretion stimulation: -0.7% (inactive)
[6]
  viability decrease: 91.2% (active)
[7]
  tube area decrease: 10.4% (inactive)
[8]
  GLP1 secretion stimulation: 2.6% (inactive)
[9]
  inhibition of viability: 83% (active)
[10]
  viability decrease (inhibition): 75.8% (active)
[11]
  viability decrease (inhibition): 0.75% (inactive)
[12]
  inhibition: 13.3% (inactive)
[13]
  red/green cell ratio (normalised): 1.25 (inactive)
[13]; [18]
  normalised cell number: 1
[13]; [19]
  normalised cell number: 1.25
[14]; [20]
  z-score: -0.205 (inactive) and 1.1 (inactive)
[14]; [21]
  z-score: -0.161 and 0.254
[15]
  remaining NAD: 10 nM (inactive)
[16]
  luciferase signal: 48 AU (inactive)
F380Y
  log fold change Tl+ flux: 0.00573 (inactive)
F380Y/beta2Delta
  log fold change Tl+ flux: 0.0397 (inactive)
[17]
  log fold change Tl+ flux: 0.00721 (inactive)
